Compound activity from PubChem BioAssay.
Sa ugtP lethal: compounds lethal to S. aureus RN4220 ugtP deletion mutant; OD600 growth, 16 h; growth inhibition, % (test concentration not listed); actives 0.54% (n = 330,000); in the data active = growth inhibition above about 68%;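 note: plate controls were untreated wells for no effect and antibiotic for full effect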
SSB-PriA inh: K. pneumoniae PriA-SSBct interaction inhibition; AlphaScreen SSBct-PriA binding, biotinylated peptide; inhibition, % at 33 µM; actives 0.6% (n = 430,000); AID 1272365; in the data active = inhibition mostly above about 37%, no sharp cut-off; inactive = mostly below about 20%;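 note: plate controls were negative control peptide for no effect and reference peptide for full effect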
Sa RN4220 lethal: S. aureus RN4220 growth inhibition; OD600, 16 h; inhibition, % (no concentration beside the values); AID 1259311; actives 0.33% (n = 330,000); in the data active = inhibition above about 85%;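 note: plate controls were untreated cells for no effect and reference antibiotic for full effect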
Numbers without * were called inactive; / = no result shown; + = active, no number. Only some compounds are listed: those with a hit (about 1% of all), similar ones and a draw of the others.

SMILES | Sa ugtP lethal | SSB-PriA inh | Sa RN4220 lethal
CC(=O)NCC(=O)NC1CCN(c2ccc(-c3cccc(F)c3)nn2)CC1 | / | 0 | /
O=C(NCCCN1CCOCC1)C(=O)c1c[nH]c2ccccc12 | -2 | -3 | 3
O=C(CSc1cccc2cccnc12)N/N=C/c1cccc(O)c1 | / | + | /
COc1ccc(-c2cnc(SCC(=O)Nc3ccccc3)n2-c2ccccc2C)cc1 | / | 44* | /
Cc1ccc(S(=O)(=O)N2C(=O)CCC2C(=O)Nc2ccc3c(c2)OCCO3)cc1 (stereo not drawn) | 2 | 96* | -1
O=C(NC1CCCC1)C1(c2cccs2)CCCC1 | / | -17 | /
CS(=O)(=O)N1CCN(c2ccc(-c3ccccn3)nn2)CC1 | / | 77* | /
COC(=O)c1c(NC(=O)c2cc(=O)c3ccccc3o2)sc2c1CC(C)(C)NC2(C)C | / | -3 | /
O=C(Nc1nc(-c2ccccn2)cs1)c1ccc(NC(=O)c2cccs2)cc1 | / | 97* | /
Cc1cc(-n2cc(C(=O)N3CCC(NC(=O)c4ccncc4)CC3)nn2)ccc1F | / | -8 | /
O=C(c1cnccn1)N1CCN(c2cc(C(F)(F)F)ncn2)CC1 | / | -6 | /
O=C(NN=C/C=C/c1ccc([N+](=O)[O-])o1)c1cccs1 | / | -3 | /
c1ccc(-c2nc3ccccc3[nH]2)cc1 | -1 | -12 | 5
Cc1ccc2c(Cl)cc(Cl)c(O)c2n1 | 99* | 1 | 99*
Cc1ccc(NC(=O)Cn2cnc3nc(N4CCCCC4)sc3c2=O)cc1Cl | / | -12 | /
CCOC(=O)N1CCN(S(=O)(=O)c2ccc(C(=O)Nc3ccccc3-c3nc4ccccc4[nH]3)cc2)CC1 | / | -4 | /
Cc1ccc2nc(NC(=O)CCn3c(=O)oc4ccc(Cl)cc43)sc2c1 | / | 5 | /
FC(F)(F)c1cnc(C(c2ccccn2)c2ncn[nH]2)c(Cl)c1 (stereo not drawn) | 1 | 77* | 3
N#Cc1nc(-c2ccccc2F)oc1N1CCCC1 | 2 | 2 | 5
Cc1nnc(NC(=O)CSc2ncc(-c3ccc(Br)cc3)n2-c2ccccc2C)s1 | / | -1 | /
O=C(Nc1ccccc1)C(=O)Nc1nc(-c2ccccn2)cs1 | / | 35 | /
CC[C@@H](C)[C@@H]1CN([C@@H](CN2CCC[C@H]2CN2C(N)=NC[C@H]2C(C)C)C(C)C)C(=N)N1CCc1ccc(Cl)c(Cl)c1 | 101* | 0 | 101*
CCn1cc(C(=O)O)c(=O)c2cc(F)c(N3CCN(S(=O)(=O)c4ccc(NC(=O)OC)cc4)CC3)cc21 | 100* | 2 | 97*
CC1CCCCC1=NNC(=S)NCCc1ccccc1 (stereo not drawn) | 2 | 44* | 2
CSc1ccccc1C(=O)NCCn1ccc(-c2ccccn2)n1 | / | -6 | /
SMILES | Sa ugtP lethal | SSB-PriA inh | Sa RN4220 lethal
O=C(CCc1ccccc1)NCCCn1cccc1 | / | -12 | /
O=C(Cn1nc(CNc2ccc(Cl)cc2)[n+]2c1CCCCC2)c1ccc(Br)cc1 | 98* | 7 | 89*
O=C(NC(Nc1nc2ccc([N+](=O)[O-])cc2s1)(C(F)(F)F)C(F)(F)F)c1cccnc1 | 29 | 3 | 41
CC1=C([N+](=O)[O-])C(c2ccccc2F)N(C)C(=O)N1C (stereo not drawn) | / | 4 | /
Cc1ccc(NC(=O)c2[nH]cnc2C(=O)NN)cc1 | 3 | -6 | 1
COCCN1CCC(CNC(=O)c2ccccc2C)CC1 | / | -14 | /
O=C(c1c[nH]c2ccccc12)N1CCC(Oc2ccc(C(F)(F)F)cn2)CC1 | / | -3 | /
COc1cccc(C(=O)Nc2nnc(Cc3ccc(S(=O)(=O)C(C)C)cc3)o2)c1 | / | -3 | /
Cc1cc(C)c(C)c(S(=O)(=O)Nc2ccccn2)c1C | / | -11 | /
COCCN1CCCc2ccc(NC(=O)c3ccc(C(C)(C)C)cc3)cc21 | / | 29 | /
O=C(Nc1nc(-c2ccc(Cl)cc2Cl)cs1)c1ccccc1 | / | -4 | /
O=C(CSc1c(-c2ccccc2)[nH]c2ccccc12)NCC1CCCO1 (stereo not drawn) | / | 10 | /
Cn1c(=O)c(C(=O)N2CCN(c3ccccc3F)CC2)cc2cccnc21 | / | -16 | /
COC(=O)c1cc(C(=O)NCC2CCCCC2)cc([N+](=O)[O-])c1 | 11 | 1 | -2
O=C(NC(=S)N1CCN(c2ccc(C(F)(F)F)cc2[N+](=O)[O-])CC1)c1cccs1 | 13 | 51* | 21
O=C(c1ccc(-c2cccs2)cc1)N1CC[C@H](n2ccnn2)C1 | / | -13 | /
CC1CCN(C2=C(NS(=O)(=O)c3ccccc3)C(=O)c3ccccc3C2=O)CC1 | -14 | 64* | 4
O=C(Nc1nc2c(s1)CN(Cc1ccccc1)CC2)c1ccc2c(c1)CCCC2 | / | -20 | /
[O-]c1ccccc1-[n+]1c(-c2ccccc2)cc(-c2ccccc2)cc1-c1ccccc1 | 100* | / | 101*
COc1ccc(C[C@](C)(O)CNC(=O)c2ccc3ncsc3c2)cc1 | / | 7 | /
O=C(O)CCCN1C(=O)/C(=C\c2ccccc2OCc2ccccc2)SC1=S | 16 | 3 | 27
O=S1(=O)c2ccccc2C(c2ccccc2)=NN1Cc1cccc(C(F)(F)F)c1 | / | -50 | /
O=[N+]([O-])c1ccc(C[n+]2cccc3ccc4cccnc4c32)cc1 | 3 | 90* | -3
Cc1ccc(C)c(N2CCN(S(=O)(=O)c3ccc4c(c3)NC(=O)CO4)CC2)c1 | -2 | 2 | 1
COc1ccc2cc(CCNC(=O)c3cc(Cl)ccc3[N+](=O)[O-])c(=O)[nH]c2c1 | / | 1 | /
O=C(NCCNc1ccc(-n2cccc2)nn1)Nc1ccccc1F | / | -8 | /
CCC(=O)Nc1nnc(S(=O)(=O)N2CCCC2)s1 | 7 | 1 | 3
CCOc1ccccc1NC(=O)c1c[nH]c(=O)n(-c2cccc(OC)c2)c1=O | / | -9 | /
O=C(NN=Cc1ccc([N+](=O)[O-])o1)c1cn2ccc3ccccc3c2n1 | 100* | / | 53
